In PubChem BioAssay AID1159580 (chemical genetic matrix, 2015):
Out of some 5,500 compounds screened, about 2,000 (36%) were called active. Roughly 18% stayed inconclusive and do not appear here. Cut-off read from the data, not from the text of the source: active = normalized growth mostly below about 0.91 (no sharp cut-off); inconclusive = no clear call, values can overlap the other calls; inactive = mostly above about 0.92. The list shows a part of the results.

Assay: chemical genetic growth profiling, strain panel (AID 1159580);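 note: tested at 20 µM; growth read once vehicle control cultures reached saturation at 30 °C; 1 = growth at the plate median or of vehicle wells; lower values mean less growth of the strain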
Conditions: growth OD

Measured: normalized growth

CN(C)CC[C@H](c1ccc(Cl)cc1)c1ccccn1
inactive: S. cerevisiae deletion strains, locus YJR075W, strain HOC1, active compounds read low 0.994 | S. cerevisiae deletion strains, locus YKL009W, strain mrt4, active compounds read low 1.01 | S. cerevisiae deletion strains, locus YKL068W, active compounds read low 0.997 | S. cerevisiae deletion strains, locus YKL085W, strain MDH1 (second series), active compounds read low 0.995 | S. cerevisiae deletion strains, locus YKL085W, strain MDH1, active compounds read low 0.995 | S. cerevisiae deletion strains, locus YKL160W, strain elf1, active compounds read low 0.994 | S. cerevisiae deletion strains, locus YKL190W, strain CNB1, active compounds read low 1 | S. cerevisiae deletion strains, locus YKR001C, strain vps1, active compounds read low 0.989 | S. cerevisiae deletion strains, locus YKR026C, strain gcn3, active compounds read low 1 | S. cerevisiae deletion strains, locus YKR091W, strain srl3, active compounds read low 1.01 | S. cerevisiae deletion strains, locus YLL001W, strain dnm1, active compounds read low 0.991 | S. cerevisiae deletion strains, locus YLL026W, active compounds read low 0.997 | S. cerevisiae deletion strains, locus YLL041C, strain sdh2, active compounds read low 0.992 | S. cerevisiae deletion strains, locus YLR027C, strain aat2, active compounds read low 1 | S. cerevisiae deletion strains, locus YLR039C, strain RIC1, active compounds read low 1.04 | S. cerevisiae deletion strains, locus YLR058C, strain SHM2, active compounds read low 1 | S. cerevisiae deletion strains, locus YLR102C, strain apc9, active compounds read low 0.989 | S. cerevisiae deletion strains, locus YLR113W, strain HOG1, active compounds read low 1.02 | S. cerevisiae deletion strains, locus YLR221C, strain rsa3, active compounds read low 1.01 | S. cerevisiae deletion strains, locus YLR258W, strain gsy2, active compounds read low 0.993 | S. cerevisiae deletion strains, locus YLR262C, strain YPT6 (second series), active compounds read low 1.01 | S. cerevisiae deletion strains, locus YLR262C, strain YPT6, active compounds read low 1 | S. cerevisiae deletion strains, locus YLR268W, strain sec22, active compounds read low 0.965 | S. cerevisiae deletion strains, locus YLR320W, strain mms22, active compounds read low 0.997 | S. cerevisiae deletion strains, locus YLR330W, strain CHS5, active compounds read low 1.01 | S. cerevisiae deletion strains, locus YLR342W, strain FKS1 (second series), active compounds read low 1.02 | S. cerevisiae deletion strains, locus YLR342W, strain FKS1, active compounds read low 1 | S. cerevisiae deletion strains, locus YLR357W, strain rsc2, active compounds read low 0.959 | S. cerevisiae deletion strains, locus YLR370C, strain arc18, active compounds read low 1 | S. cerevisiae deletion strains, locus YLR371W, strain rom2, active compounds read low 0.991 | S. cerevisiae deletion strains, locus YLR384C, strain iki3, active compounds read low 0.996 | S. cerevisiae deletion strains, locus YLR418C, strain cdc73, active compounds read low 0.994 | S. cerevisiae deletion strains, locus YML016C, strain PPZ1, active compounds read low 1 | S. cerevisiae deletion strains, locus YML032C, strain rad52, active compounds read low 0.966 | S. cerevisiae deletion strains, locus YML120C, strain ndi1, active compounds read low 1.01 | S. cerevisiae deletion strains, locus YML124C, strain tub3, active compounds read low 0.994 | S. cerevisiae deletion strains, locus YMR058W, strain fet3, active compounds read low 1 | S. cerevisiae deletion strains, locus YMR078C, strain ctf18, active compounds read low 0.993 | S. cerevisiae deletion strains, locus YMR125W, strain sto1, active compounds read low 0.997 | S. cerevisiae deletion strains, locus YMR129W, active compounds read low 1 | S. cerevisiae deletion strains, locus YMR205C, strain PFK2, active compounds read low 1.02 | S. cerevisiae deletion strains, locus YMR223W, strain ubp8, active compounds read low 1.01 | S. cerevisiae deletion strains, locus YMR231W, strain pep5, active compounds read low 0.993 | S. cerevisiae deletion strains, locus YMR263W, strain SAP30, active compounds read low 1.02 | S. cerevisiae deletion strains, locus YMR307W, strain GAS1, active compounds read low 0.99 | S. cerevisiae deletion strains, locus YNL067W, strain RPL9B, active compounds read low 0.999 | S. cerevisiae deletion strains, locus YNL071W, strain lat1, active compounds read low 0.998 | S. cerevisiae deletion strains, locus YNL128W, strain TEP1, active compounds read low 1.01 | S. cerevisiae deletion strains, locus YNL153C, strain GIM3, active compounds read low 0.992 | S. cerevisiae deletion strains, locus YNL183C, strain NPR1, active compounds read low 0.956 | S. cerevisiae deletion strains, locus YNL209W, strain ssb2, active compounds read low 1 | S. cerevisiae deletion strains, locus YNL233W, strain BNI4, active compounds read low 1.01 | S. cerevisiae deletion strains, locus YNL248C, strain rpa49, active compounds read low 0.945 | S. cerevisiae deletion strains, locus YNL250W, strain rad50, active compounds read low 0.977 | S. cerevisiae deletion strains, locus YNL271C, strain bni1, active compounds read low 0.988 | S. cerevisiae deletion strains, locus YNL298W, strain CLA4, active compounds read low 0.996 | S. cerevisiae deletion strains, locus YNL307C, strain MCK1, active compounds read low 1 | S. cerevisiae deletion strains, locus YNL322C, strain KRE1 (second series), active compounds read low 1.02 | S. cerevisiae deletion strains, locus YNL322C, strain KRE1, active compounds read low 1 | S. cerevisiae deletion strains, locus YNR049C, strain mso1, active compounds read low 0.996 | S. cerevisiae deletion strains, locus YNR052C, strain pop2, active compounds read low 0.989 | S. cerevisiae deletion strains, locus YOL006C, strain TOP1, active compounds read low 1 | S. cerevisiae deletion strains, locus YOL012C, strain htz1 0.629 | S. cerevisiae deletion strains, locus YOL147C, strain pex11, active compounds read low 0.991 | S. cerevisiae deletion strains, locus YOR001W, strain rrp6, active compounds read low 0.987 | S. cerevisiae deletion strains, locus YOR061W, strain CKA2, active compounds read low 1.01 | S. cerevisiae deletion strains, locus YOR069W, strain VPS5, active compounds read low 1 | S. cerevisiae deletion strains, locus YOR070C, strain gyp1, active compounds read low 0.997 | S. cerevisiae deletion strains, locus YOR080W, strain dia2, active compounds read low 0.997 | S. cerevisiae deletion strains, locus YOR083W, strain WHI5, active compounds read low 0.997 | S. cerevisiae deletion strains, locus YOR106W, strain vam3, active compounds read low 1.01 | S. cerevisiae deletion strains, locus YOR136W, strain idh2, active compounds read low 0.992 | S. cerevisiae deletion strains, locus YOR144C, strain elg1, active compounds read low 0.988 | S. cerevisiae deletion strains, locus YOR184W, strain ser1, active compounds read low 1.02 | S. cerevisiae deletion strains, locus YOR231W, strain MKK1, active compounds read low 0.998 | S. cerevisiae deletion strains, locus YOR265W, strain rbl2, active compounds read low 1 | S. cerevisiae deletion strains, locus YOR270C, strain vph1, active compounds read low 1.01 | S. cerevisiae deletion strains, locus YOR290C, strain snf2, active compounds read low 0.998 | S. cerevisiae deletion strains, locus YOR316C, strain cot1, active compounds read low 0.995 | S. cerevisiae deletion strains, locus YPL051W, strain arl3, active compounds read low 1.01 | S. cerevisiae deletion strains, locus YPL055C, strain LGE1, active compounds read low 1.02 | S. cerevisiae deletion strains, locus YPL078C, strain atp4, active compounds read low 0.989 | S. cerevisiae deletion strains, locus YPL106C, strain sse1, active compounds read low 1.01 | S. cerevisiae deletion strains, locus YPL240C, strain hsp82, active compounds read low 0.997 | S. cerevisiae deletion strains, locus YPL241C, strain CIN2, active compounds read low 1 | S. cerevisiae deletion strains, locus YPL256C, strain CLN2, active compounds read low 0.985 | S. cerevisiae deletion strains, locus YPR119W, strain clb2, active compounds read low 0.989 | S. cerevisiae deletion strains, locus YPR141C, strain kar3, active compounds read low 0.98 | S. cerevisiae deletion strains, locus YPR163C, strain tif3, active compounds read low 0.992 | S. cerevisiae deletion strains, locus YPR167C, strain met16, active compounds read low 0.994 | S. cerevisiae deletion strains, strain wtn01, active compounds read low 0.995 | S. cerevisiae strains, strain wild type, active compounds read low 1.01
